Most compounds without a hit are left out; they make up all but 6.5% or so of the library.
VACV mCherry inh: qHTS for Stage-Specific Inhibitors of Vaccinia Orthopoxvirus: mCherry Reporter Primary qHTS. Vaccinia virus mCherry reporter infection, fluorescence. Potency, µM (series often up to 36.5 µM), without a hit: top-dose activity change, negative = inhibition, usual class: inhibitors. hit rate 0.63% among 310,000. AID 720579, 2013; calls by dose curve; tested in A549 cells; further: potency means the concentration at half of the fitted maximal effect; nearly all actives have a fitted effect of over 35% in size
LASV entry inh: qHTS for Inhibitors of binding or entry into cells for Lassa Virus; Lassa virus pseudotype entry inhibition, cell reporter; Potency, µM (highest dose often 37.9 µM), inactives show at the highest dose activity change, negative = inhibition, most hits filed as inhibitors; hit rate 1.2% among 300,000; AID 540256, 2011; calls by dose curve; tested in HEK293 cells; further: potency means the concentration at half of the fitted maximal effect; nearly all actives have a fitted effect of over 50% in size
HCMV antiviral: qHTS Assay for inhibitors of the human cytomegalovirus (HCMV). AID 1259415, 2018. HFF cells, HCMV-luciferase reporter, 72 h; stronger effect = lower value. hit rate 4.5% among 410,000. activity change, negative = inhibition, % at 57.5 µM; in the data active means activity change below about -60%; inconclusive means no clear call, values can overlap the other calls; inactive means above about -39%
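Cell-based, HFFs, 1000 cells/well, 16 h 37C; cpds in DMSO + HCMV-luc, MOI 1 PFU/cell; 72 h 37C; OneGlo luminescence after 5 min RT; norm. to buffer vs Salinomycin 10uM.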
FMDV antiviral: High Throughput Screening for Foot and Mouth Disease Virus Antivirals; FMDV antiviral cell-based qHTS; hit rate 1.2% among 410,000; Potency, µM (series often up to 57.9 µM), for the others: top-dose activity change, negative = inhibition, actives largely listed as inhibitors; calls by dose curve; tested in HEK293T cells; further: read-out not given here; potency means the concentration at half of the fitted maximal effect; nearly all actives have a fitted effect of over 45% in size
VACV Venus inh: qHTS for Stage-Specific Inhibitors of Vaccinia Orthopoxvirus: Venus Reporter Primary qHTS | Vaccinia virus Venus reporter expression, fluorescence | Potency, µM (series often up to 36.5 µM), for the others: at the top dose activity change, negative = inhibition, actives largely listed as inhibitors | hit rate 0.46% among 330,000; calls by dose curve; tested in A549 cells; further: potency means the concentration at half of the fitted maximal effect; nearly all actives have a fitted effect of over 30% in size
Marburg entry inh: qHTS for inhibitors of binding or entry into cells for Marburg Virus; Marburg virus pseudotyped entry inhibition, cell reporter; Potency, µM (highest dose often 37.8 µM), for inactives: at the top dose activity change, negative = inhibition, actives largely listed as inhibitors; hit rate 1.8% among 300,000; AID 540276, 2011; calls by dose curve; tested in HEK293 cells; further: potency means the concentration at half of the fitted maximal effect
* = called active by the depositor; i = inactive; ? = inconclusive; . = not tested or not shown; ! = not active in a repeat; [ ] = dose if it differs, or a comment. On the % scale 0 is the no-effect control and ±100 the full control effect.

SMILES	VACV mCherry inh	LASV entry inh	HCMV antiviral	FMDV antiviral	VACV Venus inh	Marburg entry inh
CCNC(=O)CSc1nnc(CN2CCCCCC2=O)n1-c1ccccn1	7%	-3%	11	-2%	-5%	2%[46.1 µM]
CCOc1cc(-c2ccc(OC(=O)c3ccccc3)c(OC)c2)cc(=O)c2c(C)oc(C)c12	-1%	-17%[46.1 µM]	250	?	8%	?
Cc1cc(C(C)(C)C)cc(C)c1Cn1c2[n+](c3ccc(C(F)(F)F)cc31)CCCCC2	i	13µM*	-95*	28µM*	-6%	?
CN(C)CC[C@@H](c1ccc(Br)cc1)c1ccccn1	i	?	?	-25%	-4%	8.9µM*!
COc1ccc2c(c1)CC(N1CCN(C)CC1)c1cc(OC)ccc1S2 (configuration not stated)	?	?	-64*	?	?	4µM*
CC(C)c1ccc(NC(=O)c2csnn2)cc1	.	9.2µM*	85	-2%	.	?
O=C(NC(=S)Nc1ccc(Cc2ccncc2)cc1)c1ccccc1Cl	1%	1%	-36	-11%	-1%	?
Cc1cccc(NC(=O)C2CCC(CNS(=O)(=O)c3csc(C(N)=O)c3)CC2)c1C (configuration not stated)	13%	-4%[46.1 µM]	8	1%	11%	.
Cc1ccc(Cl)cc1N1CCN(CCCNc2ncnc3onc(-c4ccc(F)cc4)c23)CC1	-28%	-26%[46.1 µM]	-3	?	-27%	.
S=C(NCC1CCCO1)Nc1ccc(Nc2ccccc2)cc1 (configuration not stated)	-10%	-15%	-69*	-23%	-3%	-7%[14.2 µM]
Cc1ccc(O)c(C(=O)C=Cc2ccccc2)c1	-3%	7%[46.1 µM]	8	35µM*	-6%	?
Cc1nn2c(NCCN3CCOCC3)c3c(nc2c1-c1ccccc1)CCCC3	i	-19%[46.1 µM]	?	-12%	9%	?
Cc1ccc2occ(CC(=O)N(Cc3ccc(Cl)cc3)C3CCS(=O)(=O)C3)c2c1 (configuration not stated)	-7%	-10%[46.1 µM]	-6	-21%	-5%	?
CCN(CC(=O)Nc1ccc(NC(C)=O)cc1)C(=O)c1oc2c(ccc3ccccc32)c1C	-9%	-15%	-74*	-19%	-10%	11%[46.1 µM]
NC(N)=NC(=O)c1nc(Cl)c(N2CCCCCC2)nc1N	-20%	?	-22	-14%	?	7.1µM*
Cc1cc(C(=O)N(Cc2cc3cc4c(cc3nc2N2CCOCC2)CCC4)CC2CCCO2)c(=O)[nH]c1C (configuration not stated)	-6%	.	.	22%	-19%	.
COc1ccc2[nH]c3c(c2c1)[C@@H]1CCN2C(=O)CCC[C@H](C3)[C@H]12	-8%	.	-61*	1%	-4%	.
COc1cc(NC(=O)c2cc(-c3cccc(Cl)c3)on2)c(OC)cc1Cl	-13%	14%[46.1 µM]	43	?	?	8%[46.1 µM]
Cc1cccc(C)c1OC(=O)Cc1ccccc1	i	-3%	-39	-9%	8%	4%[46.1 µM]
CCOc1ccc(Sc2cc(C(=O)NCCCOC)c3ccccc3n2)cc1	-7%	-24%[46.1 µM]	?	?	-4%	.
COc1ccc(Nc2cc(C(=O)NCCCN(C)Cc3ccccc3)c3ccccc3n2)c(OC)c1	-15%	?	-26	-16%	-6%	.
Cc1ccc(-c2cnc(C3CC3)o2)cc1S(=O)(=O)Nc1cccc(C#N)c1	-27%	-12%[46.1 µM]	-84*	20%	-26%	.
Oc1c(CN2CCCCC2)ccc2cccnc12	8.9µM*	-15%[46.1 µM]	-74*	-26%	?	?
Cc1ccccc1NC(=O)CSc1nc2ccccc2c2nc(CCn3c(C)nc4ccccc43)nn12	?	1%[46.1 µM]	-4	?	?	.
COC(=O)CC=C[C@H](C)[C@@H](NC(=O)C(F)(F)F)c1ccccc1Br	.	.	.	.	.	-21%[14.2 µM]
SMILES	VACV mCherry inh	LASV entry inh	HCMV antiviral	FMDV antiviral	VACV Venus inh	Marburg entry inh
CCOC(=O)c1cc(C#N)c(N2CCN(C(=O)c3cccc(C(F)(F)F)c3)CC2)nc1C(F)(F)F	i	1.8µM*	?	-39%	-2%	5µM*
COc1ccc2c(c1)-c1nc(-n3ncc(C(=O)NC(C)(C)CO)c3C3CC3)ncc1CC2	-18%	.	.	-20%	-1%	.
CSC[C@H]1CN(c2ccc(Br)cc2)C(=O)[C@H]1CC(=O)Nc1ccccc1	.	-31%[46.1 µM]	.	.	.	.
Cc1cccc(NC(=O)CN2C(=O)CCc3ccccc32)c1C	-9%	8%[46.1 µM]	14	4%	-8%	.
COc1ccccc1NC(=O)CSc1nc(-c2cccc(Cl)c2)nc2c1Cc1c(CO)cnc(C)c1O2	-8%	11%[46.1 µM]	-9	-25%	-11%	.
C#CCOCCOCCOCCNc1nc(N2CCN(C(=O)CCCCCCCCCCNC(=O)Cn3cc(C[C@@H](C)O)nn3)CC2)nc(N2CCN(C(=O)CCCCCCCCCCNC(=O)[C@H](CCCCN)n3cc(C[C@@H](C)CC)nn3)CC2)n1	?	.	.	?	10µM*	.
COc1cc(/C=C2/SC(=S)N(CCC(=O)N3CCN(C)CC3)C2=O)cc(OC)c1OC	10µM*	.	?	0%	?	.
OCCN1CCN(c2ncnc3sc4c(c23)CCCC4)CC1	.	.	-1	-8%	.	.
CCn1c(=O)c(C(=O)CN(C)Cc2ccc(F)cc2)c(N)n(Cc2ccccc2)c1=O	-3%	-34%	-31	-28%	-10%	10µM*
CCOc1cc2[nH]c(=S)n(Cc3ccc(C(=O)NCCN(CC)CC)cc3)c(=O)c2cc1OCC	i	10%[46.1 µM]	-20	8%	-12%	10µM*
COc1cc(/C=C(\C#N)c2nc3ccc(C)cc3[nH]2)ccc1OC(C)C	5%	?	-68*	15%	-13%	?
CCOc1ccc(NC(=O)CN(C)C(=O)c2cn(-c3ccc(F)cc3)nc2-c2cccc(OC)c2)cc1OCC	-19%	?	-14	-18%	?	?
O=C(Cn1ncc(Cl)c(Cl)c1=O)Nc1ccc2c(c1)OCO2	.	.	-102*	35µM*	.	.
Cc1ccc2nc(/N=C(\N)NC(=O)NC3CCCCC3)nc(C)c2c1	?	?	-65*	?	?	5.6µM*
COc1cc2nc(N3CCCC(O)C3)c(CNCc3ccccc3C(F)(F)F)cc2c(OC)c1OC (configuration not stated)	-11%	.	.	-5%	-18%	.
CCC1CN(CCNC(=O)C(C)(C)O)Cc2cc(OC)ccc2O1 (configuration not stated)	-13%	.	.	-7%	0%	.
N=c1c2c(n(Cc3ccc(Br)cc3)c3c1CCC3)CCCC2	.	?	-95*	40µM*	.	?
N#Cc1sc2nc(C3CC3)cc(-c3ccc(Cl)cc3)c2c1N	4.5µM*	?	19	?	14µM*	?
O=C(NC(=S)Nc1ccccc1N1CCOCC1)c1ccc(Br)cc1	.	.	-66*	0%	.	.
COC(=O)CCCC1=CC2=C(c3ccccc3)C(=O)C(C)(OC(=O)C3CCCC3)C(=O)C2=CN1Cc1ccc2c(c1)OCO2 (configuration not stated)	-26%	.	-70*	-6%	-17%	-5%[14.2 µM]
CCC(=O)N[C@@H]1c2ccccc2C2(CCN(Cc3cnc(N(C)C)s3)CC2)[C@H]1OC	-13%	.	.	8%	-3%	.

Source: PubChem BioAssay
